Pf Dd2 inh = inhibitors of Plasmodium falciparum Dd2 growth; P. falciparum Dd2 growth, SYBR Green, 72 h; 120,000 tested, 4.3% active; Potency, µM (top dose mostly 28.9 µM), most hits filed as inhibitors; active = well fitted inhibition curve with a large enough effect; note: nearly all actives have a fitted effect of over 65% in size
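Infected erythrocytes (Dd2, 0.3% parasitemia, 2.5% hematocrit final) are added to compound in RPMI-1640/Albumax II medium, grown 72 h at 37C in low oxygen, then lysed with saponin/Triton-X containing SYBR Green and read by fluorescence.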
Hits are given with their value; – = inactive; ! = not confirmed by another sample; [ ] = another dose, or the depositor's remark. The sample as a whole holds a higher share of hits than the screen did.

SMILES	Pf Dd2 inh
COc1ccc(NC(=O)Cn2c(N(C)Cc3ccccc3)nc(C)cc2=O)cc1Cl	–
COCc1cc(C[C@@H]2CC[C@H](O)[C@@H](CNC3CCN(C)CC3)O2)no1	–
CCCNc1cc(N2CCC(CCC(=O)NCC3CC3)CC2)ncn1	–
COc1ccccc1C(=O)NC1CC(=O)N(Cc2cccc(F)c2)C1 (configuration not stated)	–
COc1ccccc1N1CCN(c2ncnc3c2c(-c2ccccc2)cn3-c2cccc(Cl)c2)CC1	–
CCC(C)NC(=O)C1CC(c2ccccc2)CN(C(=O)NCc2ccccc2)C1 (configuration not stated)	–
CN1Cc2ccc(NCc3ccccc3)nc2C(C)(C(=O)NC2CCC2)C1 (configuration not stated)	4µM
CCC(=O)N1CCc2oc(C)c(C(=O)N(C)C)c2C1	–
CCCS(=O)(=O)N1CCCC(Cc2noc(-c3cccnc3)n2)C1 (configuration not stated)	–
O=C(N1CCCC1)N1CCN(C2CCNCC2)C(=O)C1	–
Cc1cc(C)c(CNC(=O)c2cc(-c3ccccc3F)cc3c2OCCN3C(C)C)c(=O)[nH]1	–
CCOc1ccc(-n2nc3ccc(NC(=O)c4ccc(-c5cccc(Cl)c5)o4)cc3n2)cc1	2.8µM
CN(Cc1ccccc1CN1CCCC1)C(=O)C1CC2(CCNCC2)CN1C (configuration not stated)	–
CC1CCCCN1C(=O)c1cc(-c2ccc(Br)cc2)on1 (configuration not stated)	–
COc1cccc(CN2CCOc3ccc(C(=O)NCc4ccc(C)cc4)cc3C2)c1	–
Cc1ccccc1CN1C(=O)c2ccccc2S(=O)c2ccc(C(=O)NCc3ccccc3)cc21 (configuration not stated)	–
COc1ccc(C(=O)N2CCCn3cncc3C2)c(OC)c1OC	–
O=C(c1ccc2c(c1)OCO2)N1CC(c2noc(C3CCCN3CC3CC3)n2)C1 (configuration not stated)	5.01µM
Brc1ccc(CN2CCC(c3nc4ncccc4[nH]3)C2)cc1 (configuration not stated)	–
CNC(=O)[C@@H]1CN(C(=O)c2ccc(F)cc2F)C[C@H]1COC	–
Cc1ccccc1C(=O)N1CCn2c(nnc2-c2ccccc2)C1	–
CNC(=O)C1CN(c2cccc(OC)c2)C(=O)N1 (configuration not stated)	–
Cc1cccc(CN2CCC(C(=O)N3CCCCCCNC(=O)CC3)CC2)c1	–
COCC(=O)N[C@@H]1CN(C(=O)N(C)C)CC[C@@H]1c1nc(C)no1	–[5.79 µM]
Cn1ccnc1CN1C(=O)NC2(CCNCC2)C1=O	–
SMILES	Pf Dd2 inh
CC1CCN(c2ccc(CNC(=O)c3cccc4c3CCN4C(=O)C3CC3)cc2)CC1	–
CCn1cc(S(=O)(=O)N2[C@H]3CC[C@@H]2c2cnc(-c4ccccc4)nc2C3)cn1	–
Cc1cc(C(=O)N2CCC(N3C[C@H](O)C[C@H]3C(=O)NC3CCCCC3)CC2)n(C)n1	–
CC(=O)N1CCC(N2CC[C@H](c3nc4ncccc4[nH]3)C2)CC1	–
CCNc1ncnc2c1CN(C1CCCNC1)C(=O)CN2C (configuration not stated)	–
COc1ccccc1-c1cc([C@H]2CN3CC[C@H]2C[C@@H]3COC(=O)Nc2ccc(C(C)C)cc2)n(C)n1	–
COCc1cc(CNC(=O)CC2C(=O)NCCN2Cc2ccccc2)[nH]n1 (configuration not stated)	–
O=c1[nH]c(C2CCCN(Cc3cccc(Cl)c3)C2)nc2ccc(F)cc12 (configuration not stated)	10µM!
Cc1nc2ncnn2c(C)c1CCC(=O)N1CCN(c2cccc(Cl)c2)CC1	–
O=C(N[C@H]1C[C@H]2C(=O)NC[C@@H](CCC(=O)N3CCc4ccccc43)N2C1)c1ccc(F)c(Cl)c1	–
CN1CCCCC12Cc1ccccc1CN(C(=O)c1ccccc1)C2 (configuration not stated)	8.91µM
Cc1ccc(C2=CC(c3ccc(Cl)cc3)n3nc(-c4ccc(C)cc4)nc3N2)cc1 (configuration not stated)	1.3µM
CN1CCN(c2ncc3c(n2)CCN(Cc2ccc(Br)s2)C3)CC1	–
CNC(=O)c1c(NC(=O)/C=C/c2ccccc2)sc2c1CCC2	–
CCOC(=O)Cc1cc(C(=O)Nc2ccc(Br)cc2)sc1-c1ccc(C)cc1	7.1µM
COCCN1CCC(C(=O)Nc2ccc(Oc3ccccc3F)cc2)CC1	12.6µM
CC1=C(C(=O)Nc2ccc(C)cc2C)C(c2ccc(C(C)C)cc2)n2nc(C(F)(F)F)nc2N1 (configuration not stated)	13µM
COc1ccccc1-c1nnc([C@H]2CCN(Cc3ncc[nH]3)C2)o1	–
CCN1C(C(=O)c2ccccc2)=C(NC(=O)c2ccc(Cl)cc2)c2ccccc2S1(=O)=O	12.6µM
N#C/C(=C\c1c(Oc2ccc(Br)cc2)nc2ccccn2c1=O)c1nc2ccccc2s1	–
Fc1ccc(CNCc2cccnc2N2CCN(c3ccccn3)CC2)cc1F	5µM
CN(C)CCN(C)[C@@H]1[C@H](O)[C@H](CO)O[C@@H]1CNCc1cccc(Cl)c1	–
CCc1cccc(NC(=O)N2CCc3c(nc(-c4ccc(OC)cc4)[nH]c3=O)C2)c1	–
CCc1nnc(CNC(=O)c2cc(S(N)(=O)=O)ccc2F)s1	–
Cn1cc(C(=O)N2CC(Oc3ccc(-c4nc(-c5ccccc5)no4)cc3)C2)cn1	–[5.79 µM]
SMILES	Pf Dd2 inh
O=C(CCC[C@@H]1[C@H]2CCCN3CCC[C@@H](CN1C(=O)c1cccnc1)[C@@H]23)NCc1ccccn1	–
Cc1ccc(N(CC(=O)NCc2ccc(F)cc2)S(=O)(=O)c2c(C)nn(C)c2C)cc1	–
CC(=O)c1ccc(NC(=O)CCSc2nc(-c3ccco3)cc(C(F)(F)F)n2)cc1	–
O=C(NCc1ccco1)Nc1cccc(-c2ccc(N3CCCC3)nn2)c1	11µM
Cc1nn(-c2ccccc2)c(Oc2ccc(F)cc2F)c1CCC(=O)NCC1CC1	–
O=[S+]1([O-])NCC2(CCN(Cc3ccccc3C(F)(F)F)CC2)Nc2ccccc21	13µM
CC1CCC2(CC1)NC(=O)N(CC(=O)Nc1ccc(Br)cc1)C2=O (configuration not stated)	–
Cc1c(-c2ccccc2)[nH]c2c(CNC(=O)CCc3nncn3C)cc(Cl)cc12	–
CCOC(=O)c1cccc(NC(=O)CCc2nc3cccnc3n2-c2ccccc2)c1	–
O=C([C@@H]1C[C@@H](c2ccc(F)cc2)N(Cc2ccccc2)C1)N1CCN(c2ccccn2)CC1	7.1µM
CCc1nc2c(NC(=O)NCc3ccc(OC)cc3)cccn2n1	–
COc1ccccc1C(=O)N1CCc2cn(C)c3cccc(c23)C1	–
Cc1ccccc1CN1Cc2nc(-c3cnn(C)c3)ccc2OCC1=O	–
CCc1ccc(CNC(=O)c2ccc3c(c2)c(C)c(C)n3Cc2ccccc2)cc1	–
COc1ccc(CC(=O)NC(C)C(=O)N2CCN(c3ccccn3)CC2)cc1 (configuration not stated)	–
CN1C(=O)CCC2(CNC(=O)c3n[nH]c(=O)c4ccccc34)CCC=C12 (configuration not stated)	–
O=C(CC1CCCN(c2cnn(CC3CC3)c(=O)c2)C1)NCCc1cccs1 (configuration not stated)	–
O=C(c1ccc2c(c1)N(Cc1cccc(Cl)c1)C(=O)c1ccccc1S2(=O)=O)N1CCCC1	–
O=C(c1ccc(Cl)cc1)N1CCC(n2cc[nH]c2=O)CC1	–
Cc1noc([C@H]2CCN(S(=O)(=O)c3c(C)noc3C)C[C@H]2NC(=O)C2CC2)n1	–
Cn1c(CN2C(=O)C3(CCOCC3)CC2c2nnnn2C(C)(C)C)nc2ccccc21 (configuration not stated)	–
